These results are taken from PubChem BioAssay (Tox21).

Several values for one entry are separate records, joined by “and”; a condition that tells them apart may be missing. Identical values can stand only once. Records with an inconclusive call do not appear. Entries that show only a call come without a potency. Activity calls are given as the source filed them. Unless noted, calls follow the shape of the dose curve; as a rule, active = well fitted cell-killing curve with a large enough effect in the repeat runs (not every such curve was filed as active); inconclusive = weak or mixed curves, or effect the other way; inactive = no such curve, though single readings can be large or run the other way.

Chain of Vitamin D3 receptor (Homo sapiens) (P11473 whole entry, looked up): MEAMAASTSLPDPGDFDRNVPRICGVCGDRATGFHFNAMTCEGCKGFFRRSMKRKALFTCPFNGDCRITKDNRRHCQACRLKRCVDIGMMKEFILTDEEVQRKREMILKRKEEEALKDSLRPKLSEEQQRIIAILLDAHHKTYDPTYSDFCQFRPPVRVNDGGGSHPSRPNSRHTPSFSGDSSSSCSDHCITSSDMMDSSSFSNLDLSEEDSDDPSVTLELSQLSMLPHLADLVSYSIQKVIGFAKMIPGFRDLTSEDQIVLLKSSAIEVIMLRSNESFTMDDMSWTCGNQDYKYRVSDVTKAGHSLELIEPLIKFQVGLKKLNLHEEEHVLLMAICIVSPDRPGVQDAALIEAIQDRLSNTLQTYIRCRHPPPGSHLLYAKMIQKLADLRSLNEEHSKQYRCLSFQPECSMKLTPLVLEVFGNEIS

Tested on in one assay: not listed separately
Put plainly: qHTS assay to identify small molecule antagonists of the farnesoid-X-receptor (FXR) signaling pathway - cell viability counter screen (AID 743221). Also: nearly all actives have a fitted effect of over 50% in size. Also: potency is read from the fitted curve at half-maximal effect. Conditions: FXR-bla HEK293T viability, CellTiter-Glo luminescence, 16 h; series mostly up to 62.6 µM. The gist of the method: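 CellTiter-Glo, 30 min RT, luminescence; same wells as the LiveBLAzer FRET read. Cells: FXR-UAS-bla HEK 293T. Treatment: compound with chenodeoxycholic acid 50 uM final, 16 h at 37 C.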
On the technique in general: qHTS replaces the single test concentration by a dilution series.
Turning to `c1ccncc1`, the Potency entry was “inactive”.
On the same count and under the same terms, the entry for `O=C(c1ccccc1)c1ccccc1O` is “inactive”.
Still for that read-out and setting: the entry for `O=C1c2cccc(O)c2C(=O)c2c(O)cccc21` is “inactive”; for `Cc1ccc(C(=O)c2cc(O)c(O)c([N+](=O)[O-])c2)cc1` it is “inactive”; for `CC(C)=CCC/C(C)=C\CO` it is “inactive”.
Same read-out and setting: the result for `CC(C)CC(C)(O)C#CC(C)(O)CC(C)C` (configuration not stated) reads “inactive”.
As for `O=C(O)c1ccccc1Nc1cccc(C(F)(F)F)c1`, the Potency entry is “inactive”.
The same measure, in the same setting: the result for `CCCCOCCOCCO` reads “inactive”; that for `CC1=CCC(C(C)(C)O)CC1` (configuration not stated), “inactive”; that for `Nc1ccccc1N`, “inactive”.
Regarding `CCCCC/C=C/C=C/C=O`, the Potency entry is “inactive”.
For `O=C(OCc1ccccc1)c1ccccc1O`, the Potency result is “inactive”.
On the same count and under the same terms, the entry for `c1ccc2cc(Nc3ccc(Nc4ccc5ccccc5c4)cc3)ccc2c1` is “inactive”; for `Nc1ncn([C@@H]2O[C@H](CO)[C@@H](O)[C@H]2O)c(=O)n1` it is “inactive”; for `CC(C)=CCCC(C)CCO` (configuration not stated) it is “inactive”.
Same read-out and setting: the entry for `CCCCNS(=O)(=O)c1ccccc1` is “inactive”.
On to `C/C=C/C(=O)O`, for which the Potency entry is “inactive”.
Still for that read-out and setting: the entry for `CCCCCCCCCCCO` is “inactive”; for `O=C(c1ccccc1)c1ccc(O)cc1O` it is “inactive”.
In the case of `Cc1cc2nc3c(=O)[nH]c(=O)nc-3n(C[C@H](O)[C@H](O)[C@H](O)CO)c2cc1C`, the Potency result was “inactive”.
The same measure, in the same setting: the entry for `O=C1OC2(c3cc(Br)c(O)c(Br)c3Oc3c2cc(Br)c(O)c3Br)c2c(Cl)c(Cl)c(Cl)c(Cl)c21` is “inactive”; for `Nc1ccc(S(=O)(=O)Nc2cnc3ccccc3n2)cc1` it is “inactive”; for `NC=O` it is “inactive”.
Same read-out and setting: the entry for `O=Cc1ccccc1O` is “inactive”; for `C[C@]12CC[C@H]3[C@@H](CCC4=CC(=O)CC[C@@]43C)[C@@H]1CC[C@@H]2C(=O)CO` it is “inactive”; for `CCCCC(CC)COCC1CO1` (configuration not stated) it is “inactive”.
For the compound `CC(=O)CC/C=C(\C)CCC=C(C)C`, the Potency result was “inactive”.
Consider `CCCCc1oc2ccccc2c1C(=O)c1cc(I)c(OCCN(CC)CC)c(I)c1`, for which the Potency was 34.9 µM (active) and 29.8 µM (active).
As to `C=C(C)C1CC=C(C)CC1` (configuration not stated), the Potency result is “inactive”.
On the same count and under the same terms, the result for `O=C(Nc1ccc([N+](=O)[O-])cc1Cl)c1cc(Cl)ccc1O` reads 3.26 µM (active); that for `C#C[C@]1(O)CC[C@H]2[C@@H]3CCc4cc(OC)ccc4[C@H]3CC[C@@]21C`, “inactive”.
Turning to `CC(=O)O[C@]1(C(C)=O)CC[C@H]2[C@@H]3C=C(Cl)C4=CC(=O)[C@@H]5C[C@@H]5[C@]4(C)[C@H]3CC[C@@]21C`, the Potency entry is “inactive”.
Consider `Nc1ccc(Nc2ccccc2)cc1`, for which the Potency entry was “inactive”.
Consider `C=C(C)C(=O)OCCOC(=O)C(=C)C`, for which the Potency result was “inactive”.
`O=C(c1ccc(OCCN2CCCCC2)cc1)c1c(-c2ccc(O)cc2)sc2cc(O)ccc12`: the Potency is 55 µM (active).
Same read-out and setting: the result for `COC(=O)CCC(=O)OC` reads “inactive”; that for `Nc1ccc(Cl)cc1Cl`, “inactive”.
Same read-out and setting: the entry for `CC(C)OC(=O)C(C)(C)Oc1ccc(C(=O)c2ccc(Cl)cc2)cc1` is “inactive”.

The next assay has as its target Vitamin D3 receptor (Homo sapiens) (UniProt P11473). Put plainly: qHTS assay to identify small molecule agonists of the vitamin D receptor (VDR) signaling pathway (AID 743222; calls by dose curve). As to conditions: HEK293T VDR-UAS-bla, beta-lactamase FRET ratio, 16 h; series mostly up to 63.5 µM. The gist of the method:
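VDR-bla cells were plated 4 h at 37C/5% CO2, then exposed to compounds in DMSO for 16 h. After LiveBLAzer B/G FRET substrate addition and 2 h at room temperature, beta-lactamase reporter fluorescence was read.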
On to `c1ccncc1`, for which the outcome was inactive.
For the compound `O=C(c1ccccc1)c1ccccc1O`, the result was inactive.
Consider `O=C1c2cccc(O)c2C(=O)c2c(O)cccc21`, for which the outcome was inactive.
The same measure, in the same setting: the result for `CC(C)=CCC/C(C)=C\CO` reads “inactive”.
As to `CC(C)CC(C)(O)C#CC(C)(O)CC(C)C` (configuration not stated), the result was inactive.
Still for that read-out and setting: the result for `CCCCOCCOCCO` reads “inactive”; that for `CC1=CCC(C(C)(C)O)CC1` (configuration not stated), “inactive”.
The same measure, in the same setting: the entry for `Nc1ccccc1N` is “inactive”.
Regarding `CCCCC/C=C/C=C/C=O`, the outcome was inactive.
As to `O=C(OCc1ccccc1)c1ccccc1O`, the outcome was inactive.
Consider `c1ccc2cc(Nc3ccc(Nc4ccc5ccccc5c4)cc3)ccc2c1`, for which the result was inactive.
The same measure, in the same setting: the result for `Nc1ncn([C@@H]2O[C@H](CO)[C@@H](O)[C@H]2O)c(=O)n1` reads “inactive”; that for `CCCCNS(=O)(=O)c1ccccc1`, “inactive”.
The same measure, in the same setting: the entry for `C/C=C/C(=O)O` is “inactive”; for `CCCCCCCCCCCO` it is “inactive”; for `Nc1ccc(S(=O)(=O)Nc2cnc3ccccc3n2)cc1` it is “inactive”.
In the case of `NC=O`, the outcome was inactive.
In the case of `O=Cc1ccccc1O`, the outcome was inactive.
Same read-out and setting: the entry for `C[C@]12CC[C@H]3[C@@H](CCC4=CC(=O)CC[C@@]43C)[C@@H]1CC[C@@H]2C(=O)CO` is “inactive”.
For the compound `CCCCC(CC)COCC1CO1` (configuration not stated), the result was inactive.
Still for that read-out and setting: the entry for `CC(=O)CC/C=C(\C)CCC=C(C)C` is “inactive”; for `C#C[C@]1(O)CC[C@H]2[C@@H]3CCc4cc(OC)ccc4[C@H]3CC[C@@]21C` it is “inactive”.
In the case of `C=C(C)C(=O)OCCOC(=O)C(=C)C`, the result was inactive.
On the same count and under the same terms, the result for `COC(=O)CCC(=O)OC` reads “inactive”; that for `CC(C)OC(=O)C(C)(C)Oc1ccc(C(=O)c2ccc(Cl)cc2)cc1`, “inactive”.

The target is the same in another assay. The assay can be described thus: qHTS assay to identify small molecule antagonists of the vitamin D receptor (VDR) signaling pathway (AID 743223; active = well fitted inhibition curve with a large enough effect in the signal ratio in the repeat runs, not every such curve was filed as active; the % refers to the signal ratio). Conditions: VDR-UAS-bla HEK293T, beta-lactamase FRET ratio, 16 h; series mostly up to 61 µM. The gist of the method:
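After VDR-bla cells are plated and left 4 h at 37C, DMSO-dissolved compounds and 3 nM (final) calcitriol agonist are added. Incubation continues 16 h at 37C; FRET beta-lactamase substrate then develops 2 h at room temperature.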
As to `O=C(c1ccccc1)c1ccccc1O`, the outcome was inactive.
With `O=C1c2cccc(O)c2C(=O)c2c(O)cccc21`, the outcome was inactive.
On the same count and under the same terms, the entry for `Cc1ccc(C(=O)c2cc(O)c(O)c([N+](=O)[O-])c2)cc1` is “inactive”; for `CC(C)=CCC/C(C)=C\CO` it is “inactive”; for `CC(C)CC(C)(O)C#CC(C)(O)CC(C)C` (configuration not stated) it is “inactive”.
Same read-out and setting: the entry for `O=C(O)c1ccccc1Nc1cccc(C(F)(F)F)c1` is “inactive”; for `CCCCOCCOCCO` it is “inactive”; for `CC1=CCC(C(C)(C)O)CC1` (configuration not stated) it is “inactive”.
Still for that read-out and setting: the entry for `O=C(OCc1ccccc1)c1ccccc1O` is “inactive”.
Regarding `c1ccc2cc(Nc3ccc(Nc4ccc5ccccc5c4)cc3)ccc2c1`, the outcome was inactive.
With `CCCCNS(=O)(=O)c1ccccc1`, the outcome was inactive.
With `C/C=C/C(=O)O`, the result was inactive.
The same measure, in the same setting: the result for `CCCCCCCCCCCO` reads “inactive”.
As to `Nc1ccc(S(=O)(=O)Nc2cnc3ccccc3n2)cc1`, the outcome was inactive.
For the compound `NC=O`, the outcome was inactive.
The same measure, in the same setting: the result for `O=Cc1ccccc1O` reads “inactive”; that for `CCCCC(CC)COCC1CO1` (configuration not stated), “inactive”; that for `CC(=O)CC/C=C(\C)CCC=C(C)C`, “inactive”.
Still for that read-out and setting: the entry for `CCCCc1oc2ccccc2c1C(=O)c1cc(I)c(OCCN(CC)CC)c(I)c1` is “inactive”; for `C#C[C@]1(O)CC[C@H]2[C@@H]3CCc4cc(OC)ccc4[C@H]3CC[C@@]21C` it is “inactive”.
On the same count and under the same terms, the entry for `CC(=O)O[C@]1(C(C)=O)CC[C@H]2[C@@H]3C=C(Cl)C4=CC(=O)[C@@H]5C[C@@H]5[C@]4(C)[C@H]3CC[C@@]21C` is “inactive”; for `C=C(C)C(=O)OCCOC(=O)C(=C)C` it is “inactive”; for `COC(=O)CCC(=O)OC` it is “inactive”.
For the compound `CC(C)OC(=O)C(C)(C)Oc1ccc(C(=O)c2ccc(Cl)cc2)cc1`, the outcome was inactive.
